SARS PLpro yeast: SARS-CoV PLP inhibition in yeast; S. cerevisiae expressing SARS-CoV PLpro, growth rescue; Potency, µM (highest dose often 32.9 µM), inactives show at the highest dose activity, positive = growth rescue, actives largely listed as activators; AID 485353; 0.19% of 330,000 active; calls by dose curve; note: 0% is about no effect; nearly all actives have a fitted effect of over 55% in size
AMA1 RON2 block: AMA1-RON2 (P. falciparum) interaction inhibition | AID 720542 | AlphaScreen AMA1-biotinylated RON2 peptide binding | Potency, µM (series often up to 58.2 µM), without a hit: top-dose activity change, negative = inhibition, most hits filed as inhibitors | 0.2% of 360,000 active;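 note: 0% = vehicle wells and -100% = peptide control; nearly all actives have a fitted effect of over 45% in size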
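AMA1 (3D7) with his tag at 25 nM final met compounds first, then biotinylated RON2 peptide at 25 nM; detection used donor plus acceptor beads, 10 µg/mL apiece, read by AlphaScreen after 30 min at room temperature.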
Pf growth 96h: P. falciparum growth inhibition at 96 hours; P. falciparum luciferase reporter growth, 96 h; Potency, µM (series often up to 28.7 µM), for inactives: at the top dose activity change, negative = inhibition, most hits filed as inhibitors; 6.9% of 320,000 active; note: % is set by controls: 0 for no effect and ±100 for the full control effect
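Readout is luminescence from an integrated firefly luciferase in P. falciparum. Red cells, 2% hematocrit and 0.05% parasitemia final, were cultured with compound through two parasite generations (96 hours) at 37 C, 5% CO2.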
Pf growth 48h: P. falciparum growth inhibition at 48 hours (one generation); P. falciparum luciferase growth in erythrocytes, 48 h; Potency, µM (titrated, usually from 28.7 µM), without a hit: at the highest dose activity change, negative = inhibition, most hits filed as inhibitors; 5.9% of 310,000 active; AID 504832; note: % is set by controls: 0 for no effect and ±100 for the full control effect
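Cell-based growth assay: transgenic P. falciparum expressing firefly luciferase, cultured in red cells within RPMI 1640 containing 0.5% w/v Albumax, 24 mM bicarbonate and gentamycin. A drop in luciferase activity indicates inhibition.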
Starred values were filed as active, the others as inactive; ? = inconclusive; nt = no result shown; [ ] = dose if it differs, or a comment. An excerpt weighted towards active compounds, which were near 9.4% of everything screened. Unless noted, calls come from the whole dose curve; as a rule, active = well fitted curve in the direction sought with a large enough effect; inconclusive = small, poorly fitted or top-dose-only effect, or another doubt; inactive = no such curve, though single readings can be large; an effect the other way counts as inactive or inconclusive. Potency is the fitted concentration of half-maximal effect.

SMILES	SARS PLpro yeast	AMA1 RON2 block	Pf growth 96h	Pf growth 48h
O=C(/C=C/c1ccccc1)N1CCCN(C(=O)/C=C/c2ccccc2)CC1	3.7%	5.3%	?	?
CCOC(=O)C(C)Sc1nnc(NC(=O)c2ccc(C)c([N+](=O)[O-])c2)s1 (configuration not stated)	-21.6%	6.0%[2.32 µM]	14.7µM*	-2.6%
CCn1c(SCC(=O)N(Cc2ccccc2)C2CCS(=O)(=O)C2)nc2ccccc2c1=O (configuration not stated)	3.0%	-7.4%	nt	5.22µM*
CCC(NC(=S)NCc1ccc(F)cc1)c1ccc(C(C)C)cc1 (configuration not stated)	1.3%	79.8%	?	10.4µM*
Cc1cc(=O)oc2c(CN3CC(C)OC(C)C3)c(O)c(Cl)cc12 (configuration not stated)	1.2%	-11.9%	18.6%	13.3%
COc1cc([C@@H]2c3cc4c(cc3[C@@H](O[C@@H]3O[C@@H]5CO[C@@H](C)O[C@H]5[C@H](O)[C@H]3O)[C@H]3COC(=O)[C@H]23)OCO4)cc(OC)c1O	nt	10.2%	nt	nt
Cc1ccc(S(=O)(=O)N(C)/N=C/c2ccc(N(C)C)cc2)cc1	2.3%	25.1µM*	62.1%	nt
COC(=O)[C@@]12CCCN1[C@H](c1ccc(-c3ccc(F)cc3)cc1)[C@H]1C(=O)N(C)C(=O)[C@H]12	-4.4%	1.2%	?	1.17µM*
COc1ccc2c(C)cc(SCC(=O)N3CCOCC3)nc2c1	1.1%	10.0%	0.185µM*	2.9%
O=S(=O)(c1ccccc1)N(CC(O)Cn1c2ccccc2c2ccccc21)c1ccccc1 (configuration not stated)	-3.1%	-5.0%	2.33µM*	?
COCCNc1nc2nonc2nc1N1CCC(N(C)C)C1 (configuration not stated)	0.4%	3.8%	6.57µM*	-17.5%
COCCCNc1nc2nonc2nc1N1C[C@H]2CC[C@H]1C2	-0.4%	7.9%	?	-17.2%
O=C(/C=C/c1ccco1)Oc1cccc2cccnc12	-6.6%	80.3%	5.86µM*	5.22µM*
CN(C)c1ccc(NC(=S)NC(=O)/C=C/c2ccco2)cc1	-3.1%	5.5%	?	17.6%
Cc1ccc(C)c(NC(=O)/C(C#N)=C/c2cn(CC(=O)NCc3ccco3)c3ccccc23)c1	1.8%	5.0%	14.7µM*	17.0%
CCC(=O)c1ccc2c(c1)N(CCCN(C)C)c1ccccc1S2	nt	-5.5%	?	?
CCCOc1ccc(C(O)CCNC(CC(=O)O)c2ccccc2)cc1 (configuration not stated)	-8.4%	-4.2%	?	-14.5%
COc1cccc(CN2CC(C(=O)NCCCc3ccncc3)CCC2=O)c1 (configuration not stated)	-4.5%	6.2%	11.7µM*	11.3%
CCCOc1ccc(-c2c(C(=O)N/N=C(\C)c3cccnc3)nnn2-c2nonc2N)cc1	-0.7%	23.7%	-24.7%	16.2%
Nc1ccc(Oc2ccc(Br)cc2)cc1	10.4%	?	34.6%	24.8%
Cc1nc2ncnn2c(C)c1CCC(=O)Nc1csc(N)n1	12.8%	-2.7%	?	9.2%
O=C(O)C1C2C=CC(O2)C1C(=O)Nc1cccc(C(F)(F)F)c1 (configuration not stated)	-12.8%	-6.1%	10.4µM*	-10.4%
COCCN=C1OC(=O)N2C(=O)C3=C4[C@@H](C[C@H]5C(=O)N(c6ccccc6)C(=O)[C@H]5[C@H]4[C@@]12Cc1ccccc1)[C@H]1C(=O)N(c2ccccc2)C(=O)[C@H]1[C@H]3C	-0.5%	7.4%	?	?
CCOC(=O)c1c(S(=O)(=O)N2CCC(C)CC2)c(C)n(C)c1C	?	-6.2%	8.28µM*	10.0%
O=C(CC(Nc1ccccc1)C(=O)O)c1ccccc1 (configuration not stated)	3.9%	11.2%	nt	173.6%
SMILES	SARS PLpro yeast	AMA1 RON2 block	Pf growth 96h	Pf growth 48h
Cc1nc(-c2ccc(F)cc2)c(CC(=O)N(C)CC(=O)Nc2ccccc2Cl)s1	-5.9%	6.5%	13.1µM*	-14.9%
CC(=O)c1cccc(NC2=NCC(C)S2)c1 (configuration not stated)	-2.0%	-2.0%	13.1µM*	nt
CCn1cc(C(=O)Nc2cccc(C)c2)c(=O)c2ccc(C)nc21	4.7%	nt	55.6%	8.7%
O=C(CSc1ccc(F)cc1)NC1CCCCC1	-0.1%	1.0%	15.0%	85.9%
COc1ccc(-c2cc(C(=O)Nc3cccnc3)c3ccccc3n2)cc1OC	0.8%	-4.1%	45.7%	?
N#Cc1ccc(Oc2ccc(-c3nc4ccccc4nc3-c3ccccc3)cc2)cc1C#N	21.1%	-5.9%	3.7µM*	-25.3%
COc1ccc(NC(=O)c2c(Nc3ccccc3)sc(C(=O)c3ccc(F)cc3)c2N)cc1	-10.4%	-15.1%	nt	?
CC(C)(C)C1=CC(=O)C(=O)C(C(C)(C)C)=C1	-66.6%	1.4%	-25.7%	-20.5%
Cc1ccc(-c2nc(C3CCN(S(=O)(=O)c4ccc(C(C)(C)C)cc4)CC3)no2)cc1	-6.2%	-4.5%	2.94µM*	nt
Cc1cccc(Nc2nnc(SC/C(O)=C(\C#N)c3nc4ccccc4[nH]3)s2)c1C	2.9%	97.4%	11.7µM*	?
O=C(O)CCC(=O)Nc1ccc(C(=O)OC2CCCCC2)cc1	5.2%	-1.8%	10.1%	nt
CCc1nnc(SCC(=O)Nc2nc(C)c(C(=O)N(C)C)s2)n1CC	?	-6.0%	?	18.1%
COc1ccc(/C=C2\CCCC3C2=NN(C(=O)CSc2ncn[nH]2)C3c2ccc(OC)cc2)cc1 (configuration not stated)	-2.5%	14.2%	?	?
COC(=O)C1CN(C(=O)COc2ccccc2C)c2ccccc2O1 (configuration not stated)	-2.0%	0.1%	-27.1%	-8.7%
COC(=O)C1=C(c2cccc(OCc3ccccc3)c2)C[C@@H]2CC[C@H]1N2C(=O)NCCN1CCOCC1	-1.6%	-7.9%	5.22µM*	?
CC1(C(=O)NS(=O)(=O)c2ccc(Br)cc2)CCN1C(=O)CCc1ccccc1 (configuration not stated)	nt	40.7%	nt	nt
CCN(Cc1nc2ccccc2c(=O)[nH]1)Cc1nc2ccsc2c(=O)[nH]1	-3.3%	145.0%	1.47µM*	?
O=C(c1cnn2c(C(F)(F)F)cc(-c3cccs3)nc12)N1CCN(Cc2ccccc2)CC1	-39.2%	-2.3%	?	2.33µM*
CC(C)Nc1nc(-c2ccccn2)nc(-c2ccccc2)c1C#N	3.2%	0.9%	?	-0.7%
COc1ccc(-c2csc(NC(=O)c3cc(-c4cccs4)nc4ccccc34)n2)c(OC)c1	-8.2%	-0.1%[11.6 µM]	?	?
Cc1cccc(N2C(=O)c3cccc4c(N(C)CCO)ccc(c34)C2=O)c1	-3.2%	41.7%	5.86µM*	?
Cc1nnc2sc(SCC(=O)Nc3nccs3)nn2c1=O	18.2%	53.2%	1.65µM*	?
CCN(CC)CCOC(=O)c1ccc(NC(=O)C(C)NC(=O)C23CC4CC(CC(C4)C2)C3)cc1 (configuration not stated)	14.4%	-3.0%	11.7µM*	-25.7%
O=C(C1CC(c2ccc(F)cc2)=NO1)N1CCCc2ccccc21 (configuration not stated)	-3.0%	0.8%	2.08µM*	20.1%
O=C(CSc1nnc(-c2ccc(S(=O)(=O)N3CCCC3)cc2)o1)NCC1CCCO1 (configuration not stated)	-0.1%	-7.8%	-20.4%	?
COc1cc(SC)ccc1C(=O)NCCN1CCOCC1	0.6%	-1.5%	1.4%	17.4%
O=C(Nc1ccc(S(=O)(=O)N2CCOCC2)cc1)c1cc(-c2cc(Cl)ccc2O)n[nH]1	-0.1%	83.2%	1.31µM*	0.828µM*

Source: PubChem (National Center for Advancing Translational Sciences (NCATS))
